Source: PubChem (Johns Hopkins Ion Channel Center)
Hits are enriched below; roughly 1.6% of the tested compounds scored in any of these assays.
KCNQ2 block – inhibitors of rat KCNQ2 potassium channel; O88943; CHO-K1 KCNQ2, FluxOR thallium flux, 20 min; stronger effect = lower value; B-score at 10 µM; hit rate 1.1% among 310,000; AID 2156;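 active = fluorescence ratio B-score at most minus 3 library SDs, with starting brightness B-score within 2 library SDs, cut at about -5.5 in these data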
KCNQ2 enhance – potentiators of rat KCNQ2 potassium channel; O88943; CHO-K1 KCNQ2, FluxOR thallium flux fluorescence; stronger effect = higher value; B-score at 10 µM; hit rate 0.54% among 310,000;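 active = fluorescence ratio B-score at least 3 SD of library B-scores, with initial fluorescence B-score within 3 of them, cut at about 5.3 in these data; same plate scores as AID 2156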;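 note: B-score of peak minus minimum over baseline fluorescence ratio after K+ and Tl+ stimulus; positive B-score means potentiation of KCNQ2 with more thallium influx and brighter signal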
Kir21 confirm – confirmation of mouse Kir2.1 potassium channel inhibitors | AID 2032 | shares compounds with KCNQ2 enhance | Tl flux remaining, % of negative control (stronger effect = lower value), % at 10 µM | hit rate 41% among 2,300 | Kir2.1-expressing cells, FluxOR thallium flux fluorescence; stronger effect = lower value;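 active = Primary-screen hit whose thallium flux fell at least 3 control SD below untreated wells in both duplicates, with normal baseline fluorescence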
Target sequence (P35561 whole entry, looked up): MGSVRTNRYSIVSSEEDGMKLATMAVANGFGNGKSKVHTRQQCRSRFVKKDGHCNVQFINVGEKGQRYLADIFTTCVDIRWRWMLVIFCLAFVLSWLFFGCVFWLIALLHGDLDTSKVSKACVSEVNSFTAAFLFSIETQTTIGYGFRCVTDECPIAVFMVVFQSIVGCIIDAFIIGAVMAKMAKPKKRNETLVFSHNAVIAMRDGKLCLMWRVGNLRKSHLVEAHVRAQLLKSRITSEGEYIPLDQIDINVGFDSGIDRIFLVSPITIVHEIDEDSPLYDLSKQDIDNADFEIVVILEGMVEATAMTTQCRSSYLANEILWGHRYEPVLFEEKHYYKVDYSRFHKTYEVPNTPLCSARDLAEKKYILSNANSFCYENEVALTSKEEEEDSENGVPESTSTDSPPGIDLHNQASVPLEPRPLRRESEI
HEK293 Tl flux – parental HEK293 activity in Kir2.1 inhibitor counter-screen; hit rate 19% among 2,300; shares compounds with KCNQ2 enhance; parental HEK293 cells, FluxOR thallium flux fluorescence; 0% = unstimulated blank wells; FluxOR signal as % of negative control (100 = no effect), % at 10 µM; AID 2105;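 active = dye signal at least 3 control SD above or below untreated wells in both duplicates, raw fluorescence within 3, either direction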;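 note: percent is based on the flux ratio of peak minus minimum fluorescence over baseline F0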
CHO-K1 Tl ctr – parental CHO-K1 activity in KCNQ2 potentiator counter-screen. shares compounds with KCNQ2 enhance. parental CHO-K1 cells, FluxOR thallium flux fluorescence; zero = vehicle mean+3SD, 100% = vehicle-minus-blank window. activity increase over 3SD of controls, % at 10 µM. hit rate 43% among 1,200;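 active = signal rise of at least 3 SD above the untreated control mean, in both duplicate wells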;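 note: counter screen of KCNQ2 potentiator hits so any rise reflects channel-independent effects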
KCNQ1 sel pot – tests whether KCNQ2 potentiators also act on human KCNQ1; hit rate 28% among 1,200; shares compounds with KCNQ2 enhance; AID 2283; CHO KCNQ1 stable, FluxOR thallium flux fluorescence; beyond 3SD, as % of vehicle-control signal; activation over 3SD threshold, % at 10 µM;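 active = fluorescence ratio rise of at least 3 SD of vehicle wells above their mean, in both replicate wells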
KCNQ2 pot conf – rat KCNQ2 channel potentiator confirmation; shares compounds with KCNQ2 enhance; CHO-KCNQ2 cells, FluxOR thallium flux fluorescence; potentiation, less the hit threshold, % at 10 µM; hit rate 68% among 1,200; AID 2287;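 active = fluorescence ratio rising 3 SD or more over the vehicle control mean in both replicates, plus primary screen hit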;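 note: peak minus minimum thallium fluorescence divided by baseline after K/Tl stimulus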
Kir21 spec – selectivity of KCNQ2 potentiators: effect on mouse Kir2.1 | hit rate 2% among 1,200 | HEK293 Kir2.1, FluxOR thallium flux fluorescence | shares compounds with KCNQ2 enhance | activity over 3SD threshold, % at 10 µM;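 active = fluorescence ratio rise of at least 3 SD above the vehicle-control mean, seen in both replicates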
KCNQ2 W236L pot – rat KCNQ2 W236L mutant potentiation by KCNQ2 potentiators; hit rate 10% among 940; shares compounds with KCNQ2 enhance; current increase over 3SD of negative controls (%), stronger effect = higher value, % at 25 µM; CHO KCNQ2-W236L, automated patch clamp current; AID 2558;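 active = current increase at least 3 SD of the untreated controls above them in both duplicate recordings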
Large screens that a line does not name were inactive (follow-up assays come after a bar, where shown).

OC(CNCCc1ccccc1)c1ccccc1 (stereo not given)	none | Kir21 confirm 44% | HEK293 Tl flux inactive
CC(=O)c1cc(F)ccc1OCC(=O)N1CCCc2ccccc21	none (no result: KCNQ2 enhance) | Kir21 confirm 54% | HEK293 Tl flux inactive
O=C1CC(O)(C(F)(F)F)Oc2c1ccc1ccccc21 (stereo not given)	KCNQ2 enhance 5.7 | Kir21 confirm inactive | HEK293 Tl flux 248% | CHO-K1 Tl ctr inactive | KCNQ1 sel pot 7.6 | KCNQ2 pot conf 44 | Kir21 spec inactive | KCNQ2 W236L pot inactive
O=C(NCCCn1ccnc1)c1ccc(C(F)(F)F)cc1	none (no result: KCNQ2 enhance)
COc1ccc(NC(=S)NCCc2ccccc2)c(C)c1	none (no result: KCNQ2 enhance)
COc1ccc(C=O)cc1CN1CCCN(Cc2ccccc2F)S1(=O)=O	none
CCCCCCCCNc1nc(Cl)nc(NCc2ccco2)n1	none
CC(O)(C#CCN1CCOCC1)c1ccccc1 (stereo not given)	none
O=C(NCc1ccccc1)NC(=O)c1ccccc1F	none (no result: KCNQ2 enhance)
C=CCNC(=O)[C@H]1N2C(=O)c3ccccc3C2SC1(C)C (stereo not given in full)	none (no result: KCNQ2 enhance)
COc1ccc(-n2nc(C(=O)N(C)C)nc2-c2ccccc2)cc1	none (no result: KCNQ2 enhance)
O=C(/C=C\c1ccc2c(c1)OCO2)CC1(O)C(=O)Nc2ccccc21 (stereo not given)	none
Cc1onc(-c2ccccc2Cl)c1C(=O)Nc1ccc(N2CCOCC2)cc1	none (no result: KCNQ2 enhance)
N#Cc1ccc(CSc2nnc(Cc3cccs3)n2Cc2ccco2)cc1	none (no result: KCNQ2 enhance) | Kir21 confirm 53% | HEK293 Tl flux inactive
Cc1ccc(-c2nn(-c3ccccc3)cc2CSC(=N)N)cc1	none (no result: KCNQ2 enhance) | Kir21 confirm inactive | HEK293 Tl flux inactive
C=CCCCCCCCCC(=O)Nc1ncccn1	none
CCc1ccc(O)c(CNCCNCc2cc(CC)ccc2O)c1	none | Kir21 confirm 50% | HEK293 Tl flux inactive
CCCn1c(SCC(=O)N2CCN(C(C)=O)CC2)nc2sc3c(c2c1=O)CCC3	KCNQ2 enhance 6.09 | Kir21 confirm inactive | HEK293 Tl flux 290.0% | CHO-K1 Tl ctr 14.6 | KCNQ1 sel pot inactive | KCNQ2 pot conf 23.5 | Kir21 spec inactive | KCNQ2 W236L pot inactive
CC(C)Oc1ccc(C(=O)Nc2nnc(C3=COCCO3)o2)cc1	KCNQ2 enhance 5.3 | Kir21 confirm inactive | HEK293 Tl flux inactive | CHO-K1 Tl ctr 91 | KCNQ1 sel pot inactive | KCNQ2 pot conf inactive | Kir21 spec inactive | KCNQ2 W236L pot inactive
Fc1cccc2sc(Nc3nc4c(F)cccc4s3)nc12	none | Kir21 confirm inactive | HEK293 Tl flux inactive
CCc1ccc(Nc2cc(C)nc3ncnn23)cc1	none
Cc1ccc(S(=O)(=O)/N=C(/NC(=S)Nc2ccccc2)c2ccccc2)cc1	none (no result: KCNQ2 enhance)
Cc1cc(CN2CCCC(C(=O)Nc3cccc(-n4cccn4)c3)C2)cc(C)c1O (stereo not given)	none (no result: KCNQ2 enhance)
CC(NC(=O)CNC(=O)C(Cc1ccccc1)NC(=O)OCc1ccccc1)C(N)=O (stereo not given)	none (no result: KCNQ2 enhance)
Cc1ccc(NC(=O)/C(=C/c2ccco2)c2ccccc2)c(C)c1	none (no result: KCNQ2 enhance)
Fc1cccc2sc(Nc3nnc(-c4ccccc4)o3)nc12	KCNQ2 enhance 26 | Kir21 confirm inactive | HEK293 Tl flux 449% | CHO-K1 Tl ctr 1.3 | KCNQ1 sel pot inactive | KCNQ2 pot conf 62 | Kir21 spec 1.1 | KCNQ2 W236L pot inactive
CCc1nc2ccccc2c(C(=O)OCC(=O)C(C)(C)C)c1C	none
